Experimental data published in the supplement of paper PMC6555819.

What was measured:
Assay in all cases: PBM binding z-score (relative to random genomic background probes); higher = stronger binding; sequences stand for … in GC…GCGATTGACAGCGTAGAATGAAGG
[1] = system: RARb homodimer (NR concentration 270 nM)
In short: (§1)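 Scanned fluorescence from custom Agilent 4×180K protein-binding microarrays was regression-normalized. Binding z-scores use random background probes as reference. Ligand-free nuclear receptor dimers were incubated on the arrays for 1 h and detected with antibodies against each partner (one per run).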

[2] = system: RARg:RXRa (NR concentration 270 nM, RXRa partner concentration 90 nM)
In short: as §1

[3] = system: RARg homodimer (NR concentration 270 nM)
In short: as §1

[4] = system: RXRa DBDmut IVT, anti-RXR (DBD mutation: RXRa K156A/R161A, NR concentration 90 nM)
In short: as §1

[5] = system: RXRa homodimer (NR concentration 180 nM)
In short: as §1

[6] = system: THRa:RXRa (NR concentration 90 nM, RXRa partner concentration 90 nM)
In short: as §1

[7] = system: THRa homodimer (NR concentration 90 nM)
In short: as §1

[8] = system: VDR homodimer (NR concentration 270 nM)
In short: as §1

Row | Sequence | PBM binding z-score [1] | PBM binding z-score [2] | PBM binding z-score [3] | PBM binding z-score [4] | PBM binding z-score [5] | PBM binding z-score [6] | PBM binding z-score [7] | PBM binding z-score [8]
1 | TCATATAGGTGAAGGTGAAAGTCGAACGATATGA | 1.3 | 1.42 | 1.48 | 0.518 | 1.6 | 0.793 | -0.343 | -0.0365
2 | GCTCGGAGGACAATGTCAGAGCTTTGTCCGTAGA | 0.0448 | -0.133 | 0.0822 | 0.18 | -0.593 | 0.348 | -0.612 | -0.447
3 | CGACCAAGGTGAACAAGGTCGTTGATTACTATTC | 2.12 | 1.92 | 1.56 | 0.907 | 2.13 | 3.35 | 1.68 | 1.82
4 | CCTACTGGTCCAAAGGTCATTGATTCCAATGCTC | 4.86 | 5.09 | 4.49 | 2.23 | 5.45 | 3.31 | 1.49 | 2.58
5 | CCTAGGTGGTCAGGAGGTCACACACCGGATATGA | 4.34 | 5.44 | 4.63 | 0.00245 | 5.16 | 3.45 | 2.2 | 2.85
6 | CGAACTAGGTCAGAACAGAACAGTGAAGGATGAT | 1.65 | 2.36 | 3.14 | 0.286 | 1.16 | 1.34 | -0.073 | -0.0834
7 | CAGACTGGGGCAAGGTTACCATAACGCACAGCCA | 1.35 | 1.16 | 1.52 | -0.141 | 1.34 | 1.41 | 0.328 | 0.0721
8 | TATACAGGGTCAAAGGCCAGTGTACGAATGTCGA | 3.45 | 5.7 | 5.08 | 2.97 | 7.04 | 3.57 | 0.905 | 2.75
9 | GCGACTGGGGCAAAGCTGGTTACCATAAGGTTGG | 0.208 | 0.0391 | 0.0418 | 0.0315 | -0.0119 | 0.398 | -0.232 | -0.208
10 | TTATATAGGTAAAAGGTGAAAGTCGGTGTGGTAA | 1.62 | 2.08 | 0.991 | 0.197 | 2.87 | 1.77 | 0.486 | 0.445
11 | ATCGAAAGGTCGCGGTGAGTATAGAGAAAGGGAA | 3.05 | 5 | 4.48 | 1.33 | 5.39 | 2.84 | 0.211 | 1.06
12 | GCTTGTAGATCAAGGTTAAGCAAGACTAAGCTAA | 0.306 | 0.623 | 0.359 | -0.0459 | 0.912 | 1.67 | -0.236 | -0.472
13 | TTACCAAGGTGAGCTGAGGTTGTTGATCCAACTC | 0.122 | -0.185 | 0.109 | -0.414 | -0.0103 | 3.29 | 0.439 | -0.373
14 | TCGAGTACGTTAGGGGCATTCAGAATGGCGTCGA | 0.267 | 0.169 | -0.0328 | 3.64 | 0.3 | 0.637 | -0.622 | 5.05
15 | TCATATAGGTAATACAGGTGTAAGTCGGCATCTA | -0.213 | 0.547 | 0.355 | 1.67 | 1.03 | 0.384 | 0.316 | 0.283
16 | CAAACTAGGTCCAGGTCAAAGTCGGTTTGTGCCA | 3.03 | 2.6 | 2.27 | 1.62 | 2.37 | 3.31 | 2.79 | 2.49
17 | CTCGAAAGGTCGTGCTGAGGTGAGTATACCAAAC | 3.29 | 5.56 | 4.04 | 1.92 | 4.81 | 4.6 | 1.38 | 1.06
18 | TTACCAAGGTGGGCTGAGGTCGTTGATCCAACTC | 1.04 | 0.249 | -0.257 | 0.273 | 0.833 | 3.77 | 1.5 | 2.06
19 | GCTAGTTGGTCAGTAAAAGGTCACGCACCGGTCG | 5.17 | 6.19 | 5.77 | 0.692 | 6.35 | 3.75 | 2.43 | 2.07
20 | CCTAGCACGCCAGGGTCACTCAAGCATTTCGCTT | 2.65 | 2.94 | 2.18 | 0.65 | 3.14 | 2.76 | 1.12 | 0.973
21 | CAGCCTAGGTCAGGGCGAGTATAGGAGGAACGTT | 2.44 | 3.08 | 3.72 | 0.0681 | 1.76 | 2.03 | 0.0582 | -0.499
22 | CGTCCAAGGTCAGAGGGGTCAGTGAATGCCGAGT | 5.33 | 6.54 | 7.18 | 3.32 | 6.41 | 4.28 | 2.82 | 5.91
23 | AGAATGAGGTTATACGTAGATCACGGAAGAAAGT | 0.646 | 1.96 | 1.21 | 2 | 2.38 | 2.11 | 0.348 | 0.934
24 | TCTTGTAGATCAATAGAGGATAAGAAAGTGCGCT | -0.566 | 0.208 | 0.365 | 0.919 | 0.16 | 1.5 | -0.588 | 0.0606
25 | CCTAGTGGGCCATTCAGAGGTCATTGATCATATG | 3.74 | 4.53 | 3.07 | 0.957 | 3.76 | 3.08 | 1.34 | 3.53
26 | GCATATAGGTATTACAAGGTGAAAGTCCGATTGT | 0.63 | 0.464 | 0.464 | 0.414 | 0.523 | 3.76 | 1.14 | -0.251
27 | GCTTGTAGATCAAGGTTAAGAGAGACTAAGCTAA | 0.148 | 0.263 | 0.22 | -0.00641 | 0.438 | 1.2 | -0.0888 | -0.335
28 | CGAACTAGGTCAGAACAGGACAATGAAGGATGAT | 2.03 | 2.55 | 3.32 | 0.605 | 1.37 | 3.62 | 0.458 | 0.155
29 | CCGAGTAGTTTATGGGGCATTCAGGCAACGGTGA | 0.512 | -0.0698 | 0.182 | 0.904 | -0.158 | 0.238 | 0.0882 | 0.37
